# Experimental data as given in PubChem BioAssay AID540326 (Broad Institute, 2011).
# Some of the results follow. Activity calls are given as the source filed them.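 How the source made its calls: active means quenching, a falling signal, with AC50 below a set limit tied to the top valid dose (actives reach about 32 µM in these data); inconclusive means no clear call, values can overlap the other calls; inactive means rising signal, and the rest.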
# Test: compounds quenching DiI signal without cells – biochemical, cherry-pick samples, plate reader fluorescence, artefact control for SR-BI HDL uptake inhibitor project, dose response (AID 540326)
smiles,measurement,value
CC(=O)OC1C2(CC3N4C(=O)C5(CO)SSC4(CC31O)C(=O)N5C)OC(C)C(C)(C)C2=O (stereo unspecified),outcome,inactive
